HT1080 IDH1KD tx: toxicity to HT-1080 IDH1 knockdown cells (counter line). 2% of 360,000 active. Potency, µM (doses to about 46.1 µM), for the others: top-dose activity, negative = toxicity, actives largely listed as cytotoxic. HT-1080 IDH1 knockdown viability, ATP luminescence, 48 h;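 further: 0% = DMSO wells and -100% = cell-free medium wells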
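Luminescent ATP read-out (CellTiter-Glo, 10 min at room temperature) after 48 h compound exposure at 37 °C gave viability of IDH1-knockdown HT-1080 cells. Activity was normalised to DMSO and cell-free wells, then fitted as concentration-response curves.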
KB-V1 cytotox: kills drug-selected multidrug resistant KB-V1 cells | 3.4% of 400,000 active | AID 1347076 | KB-V1 MDR cells viability, CellTiter-Glo, 72 h | Potency, µM (doses to about 46.1 µM), actives largely listed as cytotoxic; further: nearly all actives have a fitted effect of over 60% in size
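Following 72 h at 37 degrees C with compound, KB-V1 cell viability was read by CellTiter-Glo luminescence, medium being phenol-red-free DMEM plus 10% FBS; concentration-response parameters came from normalized, curve-fitted qHTS data.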
TDP1 cell noCPT: qHTS for Inhibitors of human tyrosyl-DNA phosphodiesterase 1 (TDP1): qHTS in cells in absence of CPT | DT40 Tdp1-/- hTDP1 cells, no CPT, ATP luminescence, 48 h | Potency, µM (titrated, usually from 46.2 µM), inactives show top-dose activity change, negative = growth inhibition, hits mostly inhibitors | 15% of 420,000 active | AID 686978, 2013; further: nearly all actives have a fitted effect of over 55% in size
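Readout: luminescence from CellTiter-Glo after 30 min in the dark at RT. Cells: DT40 Tdp1-/- with stable hTDP1, 400/well. Exposure: compounds alone, ≥48 hr, 37 °C.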
TDP1 cell CPT: DT40-hTDP1 cell growth loss with CPT; Potency, µM (titrated, usually from 46.2 µM), inactives show at the highest dose activity change, negative = growth inhibition, actives largely listed as inhibitors; chicken DT40 Tdp1-/-;hTDP1 cells + 20 nM CPT, ATP luminescence, 48 h; 12% of 420,000 active; AID 686979; further: nearly all actives have a fitted effect of over 55% in size
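Chicken DT40 Tdp1-/- cells stably complemented with human TDP1 were seeded at 400 cells/well in medium containing 20 nM camptothecin, exposed to pin-transferred compounds, and grown at 37 °C for at least 48 hr. Viability was read as ATP luminescence.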
KB-3-1 cytotox: KB-3-1 parental cell cytotoxicity | KB-3-1 viability, CellTiter-Glo ATP luminescence, 72 h | Potency, µM (highest dose often 46.1 µM), actives largely listed as cytotoxic | 1.4% of 400,000 active | AID 1347075; further: nearly all actives have a fitted effect of over 60% in size
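KB-3-1 cells, DMEM (no phenol red) + 10% FBS; compound by pin transfer, 72 h, 37 °C. Readout: CellTiter-Glo luminescence after 10 min. Data normalized, curve-fitted.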
HT1080NT lethal: kills 2HG-producing HT-1080-NT fibrosarcoma cells; 1.6% of 360,000 active; Potency, µM (top dose mostly 46.1 µM), for the others: at the highest dose activity, negative = less viability, actives largely listed as cytotoxic; HT-1080-NT fibrosarcoma viability, CellTiter-Glo ATP luminescence, 48 h;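 further: NT is the 2HG producing partner of a matched IDH1 knockdown line; 0% = DMSO-treated cells and -100% = media-only wells without cells; nearly all actives have a fitted effect of over 55% in size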
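A 48-hour cytotoxicity screen used HT-1080-NT cells plated 2 hours before compound delivery. ATP-based CellTiter-Glo luminescence measured viability, normalized to DMSO and no-cell controls.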
* marks the source's active call; other numbers are inactive results; i = inactive; ? = inconclusive; . = not tested or not shown; ! = not active in a repeat; [ ] = another dose, or the depositor's remark. This is a sample that favours compounds with a hit; in the whole collection about 19% have one here. The call rests on the fitted dose curve; in most records, active means well fitted curve in the direction sought with a large enough effect; inconclusive means small, poorly fitted or top-dose-only effect, or another doubt; inactive means no such curve, though single readings can be large; an effect the other way counts as inactive or inconclusive. Unless noted, on the % scale 0 is the no-effect control and ±100 the full control effect; potency means the concentration at half of the fitted maximal effect.

SMILES	HT1080 IDH1KD tx	KB-V1 cytotox	TDP1 cell noCPT	TDP1 cell CPT	KB-3-1 cytotox	HT1080NT lethal
Cc1ccc(OCCn2cc(/C(N)=N/O)c3ccccc32)cc1C	-22.9%	i	?	-22.3%	i	-17.3%
C[C@H](CO)N1C[C@H](C)[C@H](CN(C)Cc2ccc(Oc3ccccc3)cc2)Oc2cc(Br)ccc2S1(=O)=O	?	i	?	?	?	?
COCCN(C)Cc1nc(C(c2ccccc2)c2ccccc2)no1	10.2%	i	0.2%	-20.9%	i	2.6%
Cc1ccc(NC(=S)NN(C)c2cc(C)nc(C)n2)cc1	8.3%	18.4µM*	-1.9%	5.7%	i	8.7%
Cc1ccc(S(=O)(=O)Oc2cccc(N3C(=O)C4CC=CCC4C3=O)c2)cc1 (stereo unspecified)	1.0%	i	?	16.4µM*	i	-3.6%
Cc1cc(C(F)(F)F)nn1CC(=O)NNC(=S)Nc1cccc(Cl)c1	14.3%	i	5.0%	2.2%	i	-0.8%
CC1C2C(c3ccccc3)N(C)C(=O)N(C)C2N(C)C(=O)N1C (stereo unspecified)	20.4%	i	-17.8%	-0.9%	i	25.9%
O=C(N/N=C/c1ccccn1)c1cc(-c2ccccc2Cl)n[nH]1	-24.1%	i	18.4µM*	?	i	-1.2%
CCCN1CCN(CCCNC(=O)c2cc3c(s2)-c2c(C)cccc2OC3)CC1	18.4µM*	i	25.9µM*	23.1µM*	?	23.1µM*
CCN1CCCC1CN(Cc1cc2ccc(C)cc2[nH]c1=O)C(=S)Nc1ccc(OC)cc1 (stereo unspecified)	?	?	5.17µM*	?	?	?
C=CCc1ccc(OCCCCN2CCC(C)CC2)c(OC)c1	-43.4%	i	16.4µM*	?	i	-17.1%
O=C(Nc1ccccc1)c1cc2ccccc2s1	-19.6%	i	-23.9%	0.6%	i	?
COc1ccc(Br)cc1CN(C)C(=O)c1cc(Cl)c2c(c1)OCCO2	-26.1%	?	20.6µM*	?	i	-9.3%
CC(=O)c1cccc(NCC(=O)Nc2cccc(S(=O)(=O)N3CCCCC3)c2)c1	-1.1%	i	?	?	i	1.4%
COc1ccc(C(O)c2nc(-c3ccc(OC)c(OC)c3)cs2)cc1 (stereo unspecified)	9.6%	?	18.4µM*	13µM*	i	-0.2%
CC(C)Oc1ccc(C2NC(=O)c3ccccc3O2)cc1 (stereo unspecified)	20.9%	i	-2.8%	3.7%	i	2.0%
O=C(CN1CCN(S(=O)(=O)c2ccc(F)cc2)CC1)Nc1ccc2c(c1)OCCO2	-0.8%	?	-25.2%	-1.1%	i	-12.2%
Cc1ccc(N2C(=O)N(CC(=O)Nc3cc(F)ccc3C)C(=O)C2C)cc1 (stereo unspecified)	10.4%	?	1.1%	1.4%	i	8.7%
Cc1cc(C(=O)CN2C(=O)CN(C)C2=O)c(C)n1-c1cccc(S(=O)(=O)N2CCOCC2)c1	-2.2%	i	4.61µM*	-16.6%	i	1.8%
COCCCNCCCOc1ccc(Cl)cc1C(C)(C)C	20.6µM*	25.9µM*	18.4µM*	11.6µM*	?	?
CSC(C1CCCC1)n1nnc2ccccc21 (stereo unspecified)	9.7%	i	-22.4%	-28.9%	i	5.6%
CC(C)(C)n1nnnc1C(C1CC1)N1CCN(C/C=C/c2ccccc2)CC1 (stereo unspecified)	5.9%	i	?	-23.6%	i	0.1%
COc1ccc(-c2cn3cccnc3n2)cc1NC(=O)c1ccc(Br)o1	3.8%	i	?	15.8µM*	?	23.4%
CC(C)c1c(C(=O)NCc2ccccn2)cnn1-c1nccc(-c2ccccc2F)n1	.	.	-24.6%	?	.	.
Cn1c(CC(=O)NNC(=O)c2ccc(Cl)nc2)nc2ccccc21	23.5%	i	1.6%	0.7%	i	10.6%
SMILES	HT1080 IDH1KD tx	KB-V1 cytotox	TDP1 cell noCPT	TDP1 cell CPT	KB-3-1 cytotox	HT1080NT lethal
CCN(CC)CCCNC(=O)c1cc(-c2ccccc2)c(N2CCCCC2)s1	?	?	14.6µM*	?	18.4µM*	?
CC(C)[C@H](NC(=O)N1CCn2c1nc1ccccc12)C(=O)NC1CCCCC1	-7.8%	i	2.7%	-17.0%	i	-4.2%
CCOC(=O)c1c(C)oc2nc(C)nc(NCC3CCN(Cc4ccccc4C)CC3)c12	.	i	-2.4%	-11.1%	i	.
Cc1cc(C)c(NC(=O)C2CCN(C(=O)N3CC(C)Oc4ccc(Cl)cc43)CC2)c(C)c1 (stereo unspecified)	.	i	20.6µM*	?	i	.
O=C(CCSCc1ccccc1Cl)N1CCN(c2cccc(Cl)c2)CC1	-2.0%	20.6µM*!	?	?	i	-16.9%
Cc1ccsc1-c1nc(C(N)=O)c2[nH]c(=O)n(-c3ccc(Cl)cc3)c2n1	-2.2%	i	4.11µM*	5.8µM*	i	3.0%
COc1cccc(-c2cc(C(F)(F)F)n3nc(C(=O)N4CCCCC4c4cccnc4)cc3n2)c1 (stereo unspecified)	-8.4%	?	16.4µM*	16.4µM*	i	-7.0%
CCOC(=O)CNC(=O)C1CCCCC1	.	?	-0.4%	-6.9%	i	.
Cc1ccc(NC(=O)CNc2cccc(S(=O)(=O)N3CCCC3)c2)cc1F	-12.1%	i	?	-20.1%	?	?
COc1ccc(NC(=O)Cn2cnc3sc(C)c(S(=O)(=O)N4CCN(C)CC4)c3c2=O)cc1OC	25.4%	?	-28.3%	-3.2%	i	7.5%
Cc1sc2ccccc2[n+]1CCCCI	.	i	20µM*	?	i	.
